{"source": "PubChem BioAssay (NCI)", "note": "About 83,000 compounds went through this panel and 20% of them were active in at least one assay; those are over-represented in the sample as a whole.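 Growth was measured after 48 h exposure to one concentration of compound in 96-well plates. Values under 10 count as active.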 Values without a mark were called inactive. The source made the active and inactive calls.", "data": [{"tested_on": "SF-295 CNS", "experiment": "NCI-60 one-dose screen, 48 h (100 = growth as untreated, 0 = no growth, -100 = all killed)", "conditions": "10 µM unless noted", "values": [{"smiles": "Cc1nn(-c2ccccc2)c(Cl)c1/C=C/C(=O)c1ccc(F)cc1", "growth": "91.2%"}, {"smiles": "COc1cc2oc(-c3cccc(C(=O)Nc4ccc(Br)cc4)c3)cc(=O)c2c(OC)c1OC", "growth": "52.9%"}, {"smiles": "CC1=C(C(=O)/C=C/c2c[nH]c3ccccc23)C(c2ccccc2)NC(=S)N1", "note": "(stereo not drawn)", "growth": "97.6%"}, {"smiles": "CCCCCN1C=C/C(=C\\C(=O)N(C)c2ccc(Oc3ccccc3)cc2)c2ccccc21", "growth": "81.1%"}, {"smiles": "Cn1cc(-c2nc(-c3c[nH]c4c(Cl)nccc34)cs2)c2cc(Br)ccc21", "growth": "91.4%"}, {"smiles": "COc1ccc(/C=C2\\Oc3cc(OCCCN4CCCCC4)ccc3C2=O)cc1OC", "growth": "102%"}, {"smiles": "Cc1cc2nc3c4cc(C=O)ccc4n(CCN(C)C)c3nc2cc1C", "growth": "17.1%"}, {"smiles": "S=c1cc(S)c2cc(Br)ccc2[nH]1", "growth": "100%"}, {"smiles": "O=C(/C(=C\\c1ccc([N+](=O)[O-])cc1)S(=O)Cc1ccc(Cl)cc1)c1ccc(Cl)cc1", "note": "(stereo not drawn)", "growth": "90.5%"}, {"smiles": "COc1cc(CC(=O)c2ccc(O)c(OC)c2)ccc1O", "growth": "98.9%"}, {"smiles": "O=C(NCCc1ccccc1)Nc1ccc2cc3ccc(NC(=O)NCCc4ccccc4)cc3nc2c1", "growth": "0.203% (active)"}, {"smiles": "C=C(C)[C@@H]1CC[C@]2(C(=O)N3CCN(C)CC3)CC[C@]3(C)[C@H](CC[C@@H]4[C@@]5(C)C/C(=C/c6cccnc6)C(=O)C(C)(C)[C@@H]5CC[C@]43C)[C@@H]12", "growth": "87.3%"}, {"smiles": "COc1cc2nc(-c3ccc(Cl)cc3)cc(OCCCN3CCC(O)CC3)c2cc1OC", "growth": "-10.5% (active)"}, {"smiles": "O=S(=O)(NCCNc1nccc(-c2c(-c3cccc(O)c3)nc3occn23)n1)c1ccccc1", "growth": "96.6%"}, {"smiles": "NC(=NCCCOc1ccc(F)cc1)Nc1ccc(Cl)cc1", "growth": "47.5%"}, {"smiles": "C#Cc1cccc(NC(=O)c2cccc(NC(=O)CCl)c2)c1", "growth": "21.9% [8.25 µM]"}, {"smiles": "CCN1Cc2nc3sc(C)c(C)c3c(=O)n2C=C1C", "growth": "81%"}, {"smiles": "O=C1Nc2cc(-c3cccc([N+](=O)[O-])c3)ccc2/C1=C/c1ccc[nH]1", "growth": "99.8%"}, {"smiles": "C[C@H]1[C@H](C)CC[C@]2(C(=O)NCC#CCN3CCN(C)CC3)CC[C@]3(C)C(=CC[C@@H]4[C@@]5(C)Cc6c([nH]c7ccccc67)C(C)(C)[C@@H]5CC[C@]43C)[C@H]12", "growth": "106%"}, {"smiles": "COc1cc(/C=C/c2cc(O)c(C(C)=O)c(O)c2)cc2c1O[C@]1(C)CC[C@@H](O)C(C)(C)[C@H]1C2", "growth": "8.72% (active)"}, {"smiles": "N#CC1=C(N)Oc2c(cnn2-c2ccc([N+](=O)[O-])cc2[N+](=O)[O-])C1c1ccccc1", "note": "(stereo not drawn)", "growth": "93.3%"}, {"smiles": "COc1ccc(C(=O)c2cc(C)c(OC)c(C)c2)c(OC)c1N(C(=O)CCl)C(=O)CCl", "growth": "5.4% (active)"}, {"smiles": "CCC(=O)Oc1ccc(/C(=C(\\C)c2ccccc2)c2ccc(OCCN3CCCCC3)cc2)cc1", "growth": "86.5%"}, {"smiles": "Cc1ccc(NC(=O)c2cc(-c3nc4ccccc4s3)c(=O)n(NS(=O)(=O)c3ccc(Cl)cc3)c2N)cc1", "growth": "101%"}, {"smiles": "O=C1Nc2ccc(F)cc2/C1=C\\c1c(-c2ccccc2)nc2ccccn12", "growth": "57%"}, {"smiles": "O=C(NO)c1ccc(-n2nc(-c3ccccc3)c3ccccc32)cc1", "growth": "80.9%"}, {"smiles": "O=C1Nc2ccccc2/C1=C\\c1c(-c2ccc(F)cc2)nc2ccccn12", "growth": "59.9%"}, {"smiles": "Oc1cccc(CCc2ccc(Oc3cc(CCc4cccc(O)c4)cc(O)c3O)cc2)c1", "growth": "96.7%"}, {"smiles": "CCCCCCCC(=O)OCC/C=C/C1OC1C1OC(=O)/C=C\\C=C\\C(=O)N(C(C)=O)C(=O)/C=C(/C)CCC2OC2C1OC(=O)NC(C)=O", "note": "(stereo not drawn)", "growth": "90.9%"}, {"smiles": "Cc1ccc(NS(=O)(=O)c2ccc(-c3cnc(C4CC4)o3)cc2)cc1C(F)(F)F", "growth": "43.6%"}, {"smiles": "CNC(=O)c1cncc(Cn2nc(C)c(NC(=O)c3ccc(COc4ccc(C(F)(F)F)cc4C)cc3)c2C)c1", "growth": "40.4%"}, {"smiles": "Cc1cc(C)c(S(=O)(=O)Oc2ccccc2[N+](=O)[O-])c(C)c1", "growth": "-7.8% (active)"}, {"smiles": "C=C1C(=O)O[C@H]2[C@H]1CC/C(CNC(=O)C(C)c1ccc(CC(C)C)cc1)=C\\CC[C@@]1(C)O[C@@H]21", "note": "(stereo partly drawn)", "growth": "75.9%"}, {"smiles": "NC(=S)N1N=C(c2ccccc2)CC1c1cn(-c2ccccc2)nc1-c1ccc(OCc2ccccc2)cc1", "note": "(stereo not drawn)", "growth": "105%"}, {"smiles": "CN1CCN(C(=O)[C@]23CCC(C)(C)C[C@H]2C2=CC[C@@H]4[C@@]5(C)C/C(=C/c6cccnc6)C(=O)C(C)(C)[C@@H]5CC[C@@]4(C)[C@]2(C)CC3)CC1", "growth": "74%"}, {"smiles": "O=C1Nc2cc(-c3cccc(O)c3)ccc2/C1=C/c1ccc[nH]1", "growth": "19.3%"}, {"smiles": "COc1ccc(/C=C/c2nc(Nc3ccc(S(=O)(=O)NC(C)=O)cc3)c3ccccc3n2)cc1", "growth": "81.2%"}, {"smiles": "CCNC(=O)Oc1ccc(/C(=C(\\C)c2ccccc2)c2ccc(OCCN3CCCCC3)cc2)cc1", "growth": "29.7%"}]}]}
